# Target: U3 small nucleolar RNA-associated protein 4 (UniProt Q06679)
# Test: cross-link between two proteins
# Chain of U3 small nucleolar RNA-associated protein 4 (Q06679 whole entry): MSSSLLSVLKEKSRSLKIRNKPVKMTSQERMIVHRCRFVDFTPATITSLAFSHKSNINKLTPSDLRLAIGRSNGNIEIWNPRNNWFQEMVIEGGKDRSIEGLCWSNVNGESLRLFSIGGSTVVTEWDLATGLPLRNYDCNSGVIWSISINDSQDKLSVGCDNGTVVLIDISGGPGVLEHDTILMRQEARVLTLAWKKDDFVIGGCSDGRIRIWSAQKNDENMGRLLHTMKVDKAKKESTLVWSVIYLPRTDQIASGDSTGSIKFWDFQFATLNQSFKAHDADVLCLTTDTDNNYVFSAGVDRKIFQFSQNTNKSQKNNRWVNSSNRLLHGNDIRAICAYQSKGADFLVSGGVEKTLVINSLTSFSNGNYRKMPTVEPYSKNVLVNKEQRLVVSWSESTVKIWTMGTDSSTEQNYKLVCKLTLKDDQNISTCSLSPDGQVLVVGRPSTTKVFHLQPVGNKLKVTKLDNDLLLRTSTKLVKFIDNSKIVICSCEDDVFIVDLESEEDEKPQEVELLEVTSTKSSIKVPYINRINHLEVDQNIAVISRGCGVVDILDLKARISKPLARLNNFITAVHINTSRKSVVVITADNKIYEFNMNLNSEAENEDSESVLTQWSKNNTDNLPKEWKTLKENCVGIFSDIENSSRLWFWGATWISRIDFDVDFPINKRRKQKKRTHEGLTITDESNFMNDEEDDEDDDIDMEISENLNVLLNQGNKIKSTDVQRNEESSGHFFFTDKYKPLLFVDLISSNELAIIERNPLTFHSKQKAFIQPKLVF
substance,measurement,value
"U3 small nucleolar RNA-associated protein 8, P53276",listed as a hit,yes

# Source: article PMC4931317
